# Experimental data reported in article PMC8384837, “Expanding the binding specificity for RNA recognition by a PUF domain”.
# Experiments:
# Assay in all cases: yeast three-hybrid, YBZ-1, SC-Leu-His + 0.5 mM 3-AT, 4 days
# Conditions in all cases: tags: N-Gal4 AD-HA kept; label: inside an RPR1-promoter hybrid RNA with tandem MS2 sites; ssRNA
# PUM1 PUF domain R3-FSR = PUM1 PUF domain R3-FSR (Homo sapiens, UniProt Q14671 828-1176, C935F;R936S;Q939R)
# Summary of the method: (§1)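 Matching RNA elements and Pumilio-1 PUF domain libraries, randomized at the three base-contacting residues of every repeat, were co-expressed from a centromeric plasmid in strain YBZ-1 (LexA–MS2 coat fusion, HIS3 reporter). The repeat regions were PCR-amplified and Illumina-sequenced from cells grown four days on SC-Leu (input) or SC-Leu-His + 0.5 mM 3-AT (selection). The interaction score is the log change in variant frequency from input to selection. It is computed in log2, with a pseudocount of 1 for absent variants.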
# PUM1 PUF domain R4-LGL = PUM1 PUF domain R4-LGL (Homo sapiens, UniProt Q14671 828-1176, N971L;H972G;Q975L)
# Summary of the method: as §1
# PUM1 PUF domain R6-FYQ = target: T1, PUM1 PUF domain R6-FYQ (Homo sapiens, UniProt Q14671 828-1176, N1043F)
# T1 sequence: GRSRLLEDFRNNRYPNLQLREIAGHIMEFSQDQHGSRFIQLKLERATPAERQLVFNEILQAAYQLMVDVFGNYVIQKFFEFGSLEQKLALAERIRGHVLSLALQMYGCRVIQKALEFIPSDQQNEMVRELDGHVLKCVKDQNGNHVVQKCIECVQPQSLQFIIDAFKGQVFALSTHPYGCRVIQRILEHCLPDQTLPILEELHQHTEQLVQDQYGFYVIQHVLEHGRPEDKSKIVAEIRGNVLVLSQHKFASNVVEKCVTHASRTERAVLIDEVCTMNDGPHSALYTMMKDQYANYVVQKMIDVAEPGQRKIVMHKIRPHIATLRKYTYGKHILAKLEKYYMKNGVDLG
# Summary of the method: as §1
# PUM1 PUF domain R7-RRV = PUM1 PUF domain R7-RRV (Homo sapiens, UniProt Q14671 828-1176, S1079R;N1080R;E1083V)
# Summary of the method: as §1
# PUM1 PUF domain R5-RAD = PUM1 PUF domain R5-RAD (Homo sapiens, UniProt Q14671 828-1176, C1007R;R1008A;Q1011D)
# Summary of the method: as §1
# PUM1 PUF domain R5-LYD = PUM1 PUF domain R5-LYD (Homo sapiens, UniProt Q14671 828-1176, C1007L;R1008Y;Q1011D)
# Summary of the method: as §1
# PUM1 PUF domain R5-QCL = PUM1 PUF domain R5-QCL (Homo sapiens, UniProt Q14671 828-1176, C1007Q;R1008C;Q1011L)
# Summary of the method: as §1
# PUM1 PUF domain R3-RVQ = PUM1 PUF domain R3-RVQ (Homo sapiens, UniProt Q14671 828-1176, C935R;R936V)
# Summary of the method: as §1
# PUM1 PUF domain R7-IFV = PUM1 PUF domain R7-IFV (Homo sapiens, UniProt Q14671 828-1176, S1079I;N1080F;E1083V)
# Summary of the method: as §1
sequence,measurement,setting,value
GGCUAGAACUAGUGGAUCCCCCGGCGCCCGGCGGCUCGAGCCCGGGUAAGUGUAAGUAGUCUGCAUGCCGCCGGGCGCCAUGCCUGCAGGUCGACUCUAGAAAACAUG,binding signal,PUM1 PUF domain R3-FSR,3.48 log2 enrichment (interaction score)
GGCUAGAACUAGUGGAUCCCCCGGCGCCCGGCGGCUCGAGCCCGGGUAAGUGUAAAUAGUCUGCAUGCCGCCGGGCGCCAUGCCUGCAGGUCGACUCUAGAAAACAUG,binding signal,PUM1 PUF domain R4-LGL,3.33 log2 enrichment (interaction score)
same,binding signal,PUM1 PUF domain R6-FYQ,4.7 log2 enrichment (interaction score)
GGCUAGAACUAGUGGAUCCCCCGGCGCCCGGCGGCUCGAGCCCGGGUAAGUUUAAAUAGUCUGCAUGCCGCCGGGCGCCAUGCCUGCAGGUCGACUCUAGAAAACAUG,binding signal,PUM1 PUF domain R7-RRV,4.01 log2 enrichment (interaction score)
GGCUAGAACUAGUGGAUCCCCCGGCGCCCGGCGGCUCGAGCCCGGGUAAGUCUAAAUAGUCUGCAUGCCGCCGGGCGCCAUGCCUGCAGGUCGACUCUAGAAAACAUG,binding signal,PUM1 PUF domain R7-RRV,4.92 log2 enrichment (interaction score)
GGCUAGAACUAGUGGAUCCCCCGGCGCCCGGCGGCUCGAGCCCGGGUAAGUGUUAAUAGUCUGCAUGCCGCCGGGCGCCAUGCCUGCAGGUCGACUCUAGAAAACAUG,binding signal,PUM1 PUF domain R5-RAD,1.31 log2 enrichment (interaction score)
same,binding signal,PUM1 PUF domain R5-LYD,3.06 log2 enrichment (interaction score)
GGCUAGAACUAGUGGAUCCCCCGGCGCCCGGCGGCUCGAGCCCGGGUAAGUGUCAAUAGUCUGCAUGCCGCCGGGCGCCAUGCCUGCAGGUCGACUCUAGAAAACAUG,binding signal,PUM1 PUF domain R5-RAD,2.61 log2 enrichment (interaction score)
GGCUAGAACUAGUGGAUCCCCCGGCGCCCGGCGGCUCGAGCCCGGGUAAGUGUGAAUAGUCUGCAUGCCGCCGGGCGCCAUGCCUGCAGGUCGACUCUAGAAAACAUG,binding signal,PUM1 PUF domain R5-QCL,2.87 log2 enrichment (interaction score)
GGCUAGAACUAGUGGAUCCCCCGGCGCCCGGCGGCUCGAGCCCGGGUAAGUGUAAUUAGUCUGCAUGCCGCCGGGCGCCAUGCCUGCAGGUCGACUCUAGAAAACAUG,binding signal,PUM1 PUF domain R3-RVQ,2.03 log2 enrichment (interaction score)
GGCUAGAACUAGUGGAUCCCCCGGCGCCCGGCGGCUCGAGCCCGGGUAAGUAUAAAUAGUCUGCAUGCCGCCGGGCGCCAUGCCUGCAGGUCGACUCUAGAAAACAUG,binding signal,PUM1 PUF domain R7-IFV,2.59 log2 enrichment (interaction score)
